Among all 31,000 sequences or so, about 1,400 (4.5%) were called active. This is one part of a sample in which actives are shown more often than they occur. A number with no mark means an inactive call.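 How the source made its calls: active means median seed-adjusted z-score above 1 or below -1; inactive means the rest.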

This test is described as follows: Novel Modifiers of Survival Motor Neuron (SMN) Protein: Gene Identification via Genome-wide siRNA Screen.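 Further: luminescence tracks full-length SMN protein made from the SMN2 reporter.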 To be noted: HEK293T SMN2-luciferase reporter, siRNA knockdown, 72 h; actives lie on both sides. A digest of the protocol:
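siRNA screen, 10418 genes ×3 siRNAs; 1 pmol/well, lipid reverse transfection into HEK293T SMN2-luc reporter line. 72 h, 37 °C, 5% CO2; ONE-Glo readout. Data: neg-ctrl normalized, log10, MAD; hit = MAD >1.0 or < -1.0.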
On to CAGAGUCUUUCAUUCGAAUTT against SPATA5, for which the median seed-adjusted z-score is -1.04 (active).

Take GAACAUCGCAUAAUCCUGATT against ORC1L: the median seed-adjusted z-score is -0.536.

Turning to GCAGUGAUCAUAAUUCUCATT against SLC7A1, the median seed-adjusted z-score is 0.445.

As to CAGUGUUAAUGACCGAAGATT against EIF4G1, the median seed-adjusted z-score was -0.978.

Take GCGUUGGUCGGGAUGAUUATT against P2RY10: the median seed-adjusted z-score is -0.432.

On to GGAAGAAACCAUUACAAUATT against SNAPC3, for which the median seed-adjusted z-score was -1.72 (active).

GAGUUGUCGACACCACUUATT against PROS1: the median seed-adjusted z-score is 0.436.

Consider CCAUCGCAGAGGGAGAUAATT against USP43, for which the median seed-adjusted z-score was 0.

With GCAUUGGUAAAAUUGCUAATT against AVIL, the median seed-adjusted z-score was -0.127.

Turning to CCAGGAGCGAUAACAGUAATT against DAZAP1, the median seed-adjusted z-score is 0.

In the case of CCACGAACAAUAAUCCCAATT against KCNA3, the median seed-adjusted z-score was 0.213.

For the sequence GGCUUGAGUUCAUUCAGAATT against PKN3, the median seed-adjusted z-score is 0.476.

Consider CUGACAGUGUGGAUCGAUATT against COL12A1, for which the median seed-adjusted z-score was 0.00422.

For the sequence GGACUCUUCUUUAGCUUUATT against TSPAN31, the median seed-adjusted z-score is -1.13 (active).

Take CCAAGCAAAUAGUAGAAGATT against CYLC1: the median seed-adjusted z-score is 0.177.

Turning to CAGCUUUACGAGUAUGCAATT against HS6ST3, the median seed-adjusted z-score was -0.405.

With GGUAUGAGGUUGACUCAUUTT against IFNAR1, the median seed-adjusted z-score was 0.0327.

CUUUAAGACUCAUAACGAATT against GTF2E2: the median seed-adjusted z-score is -1.32 (active).

Turning to GAUGAGACUUUGACUAUAATT against FGD6, the median seed-adjusted z-score is 0.536.

Consider AGCAAUAACUCGUGUAGCATT against EFNA2, for which the median seed-adjusted z-score is -0.314.

As to GUGAGAACUUUGACGAUUATT against PMP2, the median seed-adjusted z-score is 0.00618.

With GAACUUCACAAGUUCCUCATT against RAB31, the median seed-adjusted z-score is 0.41.

As to GGAAAACUGCGGCUGCAAATT against AP1S1, the median seed-adjusted z-score was -1.04 (active).

As to CAACAGCACCAGUUUGACATT against NAGLU, the median seed-adjusted z-score was -0.526.

CCUCAAGGAUUGGGACUAUTT against SLC22A17: the median seed-adjusted z-score is -0.149.

Take GCUGCUAUCAGUGAACGGATT against LIN7A: the median seed-adjusted z-score was -1.39 (active).

Turning to CGGGCAUUCUUAUUAGUCATT against SLC2A2, the median seed-adjusted z-score is -0.498.

Consider CGACAUUGCCCUGCUCAAATT against ELA2B, for which the median seed-adjusted z-score was -0.154.

For the sequence UGAAGAUGAUUGUCCUUAUTT against VAMP8, the median seed-adjusted z-score is -0.184.

Regarding GGAAAGAACUACCUCCUGATT against TREH, the median seed-adjusted z-score is 0.396.

Consider GGAAGGAACCAUCCAGUAATT against POLR2L, for which the median seed-adjusted z-score is -1.19 (active).

CAGAUGCAGCACUCACUUUTT against MMP17: the median seed-adjusted z-score was -0.653.

For CGAUUAGAAAUCAACAUGATT against MLKL, the median seed-adjusted z-score was 0.

As to CUAUCAGGGAAAUUACGUATT against ZNF713, the median seed-adjusted z-score was -0.0652.

With GGACGAAUGAGUUCCAGUUTT against PCDHB8, the median seed-adjusted z-score was 1.15 (active).

For CCAUGAUACUCCACUCCCATT against GUCA2A, the median seed-adjusted z-score was 0.121.

Turning to GCUUCGGAAUUCAGACAUUTT against NFATC4, the median seed-adjusted z-score was 0.

Consider GGAUCUUCGUGAAGUAUUUTT against TRA2A, for which the median seed-adjusted z-score is -0.187.

Regarding AGGUGAUGCAGGACAGAAATT against COL18A1, the median seed-adjusted z-score is -0.441.

In the case of GCACAAUUGAAAACUUCAATT against CYSLTR2, the median seed-adjusted z-score was 0.0461.

Take CAGUUACUAUAAAAACCGATT against ZNF711: the median seed-adjusted z-score was 0.254.

GCAACCUUCUAACUACGGUTT against HNRNPA2B1: the median seed-adjusted z-score was 1.33 (active).

For GUUCAUGCAUGGGUGGAAATT against CD200R2, the median seed-adjusted z-score was -0.772.

Turning to GCAGAGCGGGUUAAAAUGATT against DNAJC2, the median seed-adjusted z-score is -0.0357.

Consider GAAACUAUAUCCACAUCAATT against GIPR, for which the median seed-adjusted z-score is 0.475.

Turning to CCGUCUAUAUGGAGUCUUUTT against ROR1, the median seed-adjusted z-score is -0.0044.

Consider GGUCAUGGAUGUGCACGAUTT against KRT14, for which the median seed-adjusted z-score was -0.127.

In the case of GGCAUAUGGUUAUCGAGGATT against EML4, the median seed-adjusted z-score was 0.958.

For AGCGCGUCAUGAUGACCUATT against PER1, the median seed-adjusted z-score was 0.176.

As to CUCACCUACUGGAACCUGATT against ZBED4, the median seed-adjusted z-score is -0.553.

For GAAUGACCUUGAACAAUGATT against ABTB2, the median seed-adjusted z-score was 0.432.

In the case of CGAGAUCUCAAGUCUAACATT against ARAF, the median seed-adjusted z-score is 0.535.

For CCGUGCUGACCUCCAAAUATT against HBA1, the median seed-adjusted z-score was -1.03 (active).

CAAAGGGCUAAGUUCUAAATT against TBC1D5: the median seed-adjusted z-score is 0.38.

Regarding UAAGAACACCGUUACCCAATT against NLGN4X, the median seed-adjusted z-score was -0.1.

CCAAAGAUGUUUCAUCUGATT against PCDHGA7: the median seed-adjusted z-score was 0.705.

Regarding CAAUCUACCUAAUCAAGCUTT against ROD1, the median seed-adjusted z-score is 0.42.

Regarding GUAUAUAAACAGACAAUGATT against DNAJC8, the median seed-adjusted z-score is -1.62 (active).

As to GGAUCAUACUAGAAGACUATT against TREM1, the median seed-adjusted z-score is 0.

As to GGCAUUACCGUGUAUAACATT against CHST10, the median seed-adjusted z-score is 0.115.

For the sequence GGACUGAUCAUGAACCUCUTT against CPEB3, the median seed-adjusted z-score is 0.086.

Regarding GCAGUACACUACCAACAGATT against ALAS1, the median seed-adjusted z-score is -1.15 (active).

On to GGAGAUUCCAUAAGACAAUTT against ZNF114, for which the median seed-adjusted z-score was -0.303.

For GCUCGUUGGGACCAACUAATT against DYNC2H1, the median seed-adjusted z-score was -0.613.

For CAUCCAGCAUACAAAAGAATT against FCRL3, the median seed-adjusted z-score was -0.642.

GAAACCAUCCAAUCCAAGATT against TXNDC2: the median seed-adjusted z-score was -1.29 (active).

Consider GUGGUCACUUGGUUCCAGATT against LBX2, for which the median seed-adjusted z-score was 0.538.

Take AGACCUCGAUUUCACAGUATT against PRMT8: the median seed-adjusted z-score was 0.

For CCUUGUCACAGGUCAAUCATT against VWF, the median seed-adjusted z-score was 0.159.

On to CAUUUCGACUGGAUCAUAUTT against CLK1, for which the median seed-adjusted z-score is -0.436.

GGAAAGCAACAUACAGACATT against FABP6: the median seed-adjusted z-score was 0.122.

CCCAACAACUGGUAUCUUUTT against CD33: the median seed-adjusted z-score was -0.355.

Take GCUGCAUUGUGGGUGAUGATT against PTGIR: the median seed-adjusted z-score was -0.0806.

For the sequence GGCUAGCCCUAGUAUGGAATT against CCAR1, the median seed-adjusted z-score is -1.18 (active).

In the case of CAAUUUUGCAGGCAACUUUTT against SCYE1, the median seed-adjusted z-score was 0.437.

As to CGACAAGUCUUCGACCUGATT against DGKZ, the median seed-adjusted z-score is 0.

Regarding GCACGUUUGAGUACGAAUATT against SFPQ, the median seed-adjusted z-score was -1.15 (active).

For GUCUGUCAAUGUACCUUCUTT against 3-Mar, the median seed-adjusted z-score was 0.069.

With GGAUAGUUUUUCGAAUUAATT against MYO9A, the median seed-adjusted z-score was -0.567.

Turning to GGAUACUCUUCCUAUUCAATT against OMA1, the median seed-adjusted z-score was 0.

On to CGGUAUUAUUGUCAUUGCATT against UBE2K, for which the median seed-adjusted z-score is 0.497.

For the sequence CAAUAUUAGUUGCUGUAUATT against PPAP2A, the median seed-adjusted z-score is 0.

On to GUUCGAAUCAAGAACCCUATT against NT5C3, for which the median seed-adjusted z-score was -0.456.

Take CAAUGUUCCUCUACCUCUATT against MAL2: the median seed-adjusted z-score was -0.604.

Regarding CUGUGAUUGUAGUAGAUCATT against SLC19A3, the median seed-adjusted z-score was -0.0232.

Turning to AGCACGAGCUAGUCCCUGATT against POLR2E, the median seed-adjusted z-score was -1.25 (active).

In the case of GAGUGCAAUUGGAACCUGATT against ARHGAP30, the median seed-adjusted z-score is 0.0946.

GAACAAUCAUUGCAUCGGATT against CPB2: the median seed-adjusted z-score was -0.62.

For the sequence CAUCCAUAAUUGGUGUAAATT against KIF20B, the median seed-adjusted z-score was 0.

As for GCGAUUGCUUUGAUGGGUATT against LTBP1, the median seed-adjusted z-score is 0.143.

Take GCACAAGCAUUGGAAAUAATT against MAP4: the median seed-adjusted z-score is 1.67 (active).

Turning to GGAAUUUAAGUGAUAGUGATT against CPEB2, the median seed-adjusted z-score is -0.00928.

As to GCAUAUAUCAAGAAUUCAATT against CLIC4, the median seed-adjusted z-score is -0.498.

Turning to CCAACGAACAUGUACAACATT against CACNA2D3, the median seed-adjusted z-score was 0.198.

GCAGGGCAGUAAUCCUCAUTT against DLX6: the median seed-adjusted z-score was 0.0275.

CCUUAUCCGAGAAUACAUUTT against TUBAL3: the median seed-adjusted z-score was 1.05 (active).

For GGUGGUAUCCUGUUCACAATT against TM9SF4, the median seed-adjusted z-score is -0.0191.

Take GGCUCAACAUGGACCGGAUTT against BCAT2: the median seed-adjusted z-score is 0.0438.

As for GGCUUUUGAGCAUCCCAAUTT against CDK4, the median seed-adjusted z-score is 0.346.

For GCUUUUGAACUAUUUGAUATT against CETN3, the median seed-adjusted z-score was -0.0815.

As to AGGACAAGCUGAAAAUCCATT against ZBTB7C, the median seed-adjusted z-score was 0.447.

Consider GCUUCAGAGUCAACGGACATT against MICB, for which the median seed-adjusted z-score is 0.162.

For the sequence CCCAGUCUGUGAAACCGAATT against JMJD3, the median seed-adjusted z-score is 0.871.

Take GAUUCCGUCUAAUCCUAGATT against C5: the median seed-adjusted z-score is 0.153.

For CAGUGAGGUGAAACAAAUATT against DNAJC8, the median seed-adjusted z-score is -1.62 (active).

In the case of GAAUUUGUUCAUUAUCGUATT against UBE3A, the median seed-adjusted z-score is 0.0949.

GGAUUAUAGUGUCACCUAUTT against CPD: the median seed-adjusted z-score was -0.198.

In the case of GCAAGACCUAUGAAACGAUTT against CADPS, the median seed-adjusted z-score was 0.551.

The values above are taken from PubChem BioAssay AID1347426 (Functional Genomics Laboratory (NCATS/FGL), 2020).
